Only some compounds are listed: those with a hit (about 1.1% of all), similar ones and a draw of the others.
VLA-4 antagonist – inhibitors of LDV-FITC binding to Mn2+-activated VLA-4, primary screen, Jurkat cells; inhibition, % at 10 µM (by protocol); Integrin alpha-4 (Homo sapiens), P13612; 24,000 compounds, 0.2% hits; LDV-FITC binding with Mn2+, flow cytometry; 100% = Mn2+-driven binding gain fully reversed;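 active = inhibition above 50%; inconclusive = compound itself fluorescent, judged against control cell fluorescence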
Target sequence (P13612 whole entry, looked up): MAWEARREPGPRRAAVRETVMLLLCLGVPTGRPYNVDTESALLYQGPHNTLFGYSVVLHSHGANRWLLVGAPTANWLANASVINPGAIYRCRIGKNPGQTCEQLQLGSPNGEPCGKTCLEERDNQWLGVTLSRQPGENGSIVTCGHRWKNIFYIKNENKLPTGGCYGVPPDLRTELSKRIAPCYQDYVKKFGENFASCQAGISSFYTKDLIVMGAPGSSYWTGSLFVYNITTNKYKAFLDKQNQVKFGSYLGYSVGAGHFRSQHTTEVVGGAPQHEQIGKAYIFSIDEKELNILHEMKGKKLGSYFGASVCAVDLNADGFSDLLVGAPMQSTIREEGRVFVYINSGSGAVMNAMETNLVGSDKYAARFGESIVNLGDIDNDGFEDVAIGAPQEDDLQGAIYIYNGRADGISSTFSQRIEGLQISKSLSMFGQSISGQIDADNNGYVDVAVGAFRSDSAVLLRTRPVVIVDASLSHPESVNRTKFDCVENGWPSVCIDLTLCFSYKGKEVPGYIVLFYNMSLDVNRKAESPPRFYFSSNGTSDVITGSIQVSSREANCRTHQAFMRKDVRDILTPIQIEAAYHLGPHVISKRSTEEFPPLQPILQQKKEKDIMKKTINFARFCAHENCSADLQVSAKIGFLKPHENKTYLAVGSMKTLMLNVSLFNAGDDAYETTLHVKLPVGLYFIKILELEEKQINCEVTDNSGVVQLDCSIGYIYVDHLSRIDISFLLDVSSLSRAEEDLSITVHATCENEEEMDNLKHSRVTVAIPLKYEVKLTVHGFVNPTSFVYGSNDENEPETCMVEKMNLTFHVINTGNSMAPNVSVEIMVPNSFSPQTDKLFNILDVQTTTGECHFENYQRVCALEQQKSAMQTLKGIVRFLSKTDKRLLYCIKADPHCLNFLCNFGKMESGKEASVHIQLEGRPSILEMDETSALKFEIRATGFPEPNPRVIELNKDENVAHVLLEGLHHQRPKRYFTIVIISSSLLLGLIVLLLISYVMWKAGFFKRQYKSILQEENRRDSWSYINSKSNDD
VLA-4 agonist – enhancers of LDV-FITC binding to VLA-4 integrin, primary screen, Jurkat cells, flow cytometry | 24,000 tested, under 10 active | AID 528, 2006 | Integrin alpha-4 (Homo sapiens), P13612 | activation, % at 10 µM (by protocol);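 active = fluorescent ligand binding to cells raised by more than 40% of the manganese-induced maximum; inconclusive = compound's own fluorescence above 85% of the ligand control signal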
26S disassembly – inhibitors of ATP-driven 26S proteasome dissociation, primary screen, biochemical, bead-based flow cytometry, GFP-tagged proteasome; anti-FLAG beads, GFP-proteasome disassembly; inhibition of disassembly, % (no concentration beside the values); 24,000 compounds, 0.2% hits;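 active = inhibition of disassembly above about 33%, limit read from the data; inconclusive = likely self-fluorescent, control bead median signal at least 40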;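 note: higher percent means more bead fluorescence retained so stronger block of disassembly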
Autofluor Jurkat – compound autofluorescence on Jurkat cells, primary screen, artefact control for VLA-4 allosteric ligand project, cell-based, flow cytometry. stronger effect = higher value; 1 = vehicle-only cell background. fluorescence ratio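 (tested at 10 µM compound in the well)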. 24,000 compounds, 0.61% hits. AID 576, 2007;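 active = fluorescence ratio above 2.44, which is 1 plus 3 SD of all ratios; inconclusive = signal too bright to measure linearly, ratio around 10 or more; inactive = fluorescence ratio below 2.44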;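 note: green fluorescence of cells measured with 488 nm excitation and 530 nm emission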
Of the large screens only hits and unclear results are named; the others gave an inactive call.

CCOC(=O)c1c(C)[nH]c(C(=O)Cn2c(=O)c3c(ncn3CC)n(Cc3ccccc3)c2=O)c1C	26S disassembly 70
O=S1(=O)CC(N2CCCCC2)C(N2CCCCC2)C1 (configuration not stated)	none
Cc1ccc2nc(NC(=O)C3CCCN(S(=O)(=O)c4cccc5nonc45)C3)sc2c1 (configuration not stated)	VLA-4 antagonist inconclusive, VLA-4 agonist inconclusive, Autofluor Jurkat 3.1
Cc1ccc(-c2nc(NC(=O)CSc3nnnn3-c3ccccc3)ns2)cc1	VLA-4 antagonist 51
CCOc1cc(C(=O)NCc2ccncc2)cc(OCC)c1OCC	none
CCCCNC(=O)C(C#N)c1nc2ccccc2nc1N1CCCC1 (configuration not stated)	VLA-4 antagonist inconclusive, VLA-4 agonist inconclusive, Autofluor Jurkat 2.5
CCOC(=O)C1CCCN(CCCc2ccccc2)C1 (configuration not stated)	none
CCOC(=O)c1sc(NC(=O)CSc2nc3c(cc2C#N)CCC3)c(C#N)c1C	none
Nc1nc2n(n1)C(c1ccccc1Cl)CC(c1ccc(F)cc1)N2 (configuration not stated)	VLA-4 antagonist inconclusive, VLA-4 agonist inconclusive, Autofluor Jurkat 2.7
N#Cc1cc2c(nc1SCC(=O)Nc1sc3c(c1C#N)CCC3)CCCCC2	26S disassembly 105
CCOC(=O)N1CCN(c2nc(-c3ccc(OC)cc3)no2)CC1	none
COc1ccc(S(=O)(=O)NCCSCc2ccco2)cc1Cl	none
CCCCCCOC(=O)C(C#N)c1nc2ccccc2nc1N1CCCCC1 (configuration not stated)	none
O=C(CN1C(=O)c2ccccc2C1=O)Nc1ccccc1C(=O)N1CCCC1	none
CC(=O)C1C(c2cccc(F)c2)NC(=O)NC1(O)C(F)(F)F (configuration not stated)	none
CC1CCc2nn(CC(=O)NC3CCCC(C)C3C)cc2C1 (configuration not stated)	none
C=CCn1c(C(C)NC(=O)C(C)(C)C)nc2ccccc21 (configuration not stated)	none
N#Cc1c(N)n(CCNC(=O)c2cccs2)c2nc3ccccc3nc12	VLA-4 antagonist inconclusive, VLA-4 agonist inconclusive, Autofluor Jurkat 5.3
Cc1[nH]c(=O)[nH]c1C(=O)CCCCC(=O)OCC(=O)Nc1ccccn1	none
COc1ccc(-c2nnc(SCC(=O)NC(=O)NCc3ccco3)o2)cc1	none
CCOc1cc2[nH]c(=O)n(CCCCCC(=O)NCc3ccco3)c(=O)c2cc1OCC	VLA-4 antagonist 52 (no result: 26S disassembly)
C/C(=N\O)C(=O)NCc1ccncc1	VLA-4 antagonist inconclusive, VLA-4 agonist inconclusive, Autofluor Jurkat 6.2
COc1ccc(CNC(=O)c2cc(C3CC3)on2)cc1	none
CCCCOC(=O)C1C2C=CC3(CN(CCc4ccccc4)C(=O)C13)O2 (configuration not stated)	none
COc1ccc(CCn2c(N)c(C#N)c3nc4ccccc4nc32)cc1OC	VLA-4 antagonist inconclusive, VLA-4 agonist inconclusive
CCOC(=O)CCCCC(=O)c1[nH]c(=O)[nH]c1CSc1nc2ccccc2[nH]1	VLA-4 antagonist 55
NC(=O)c1oc2ccccc2c1NC(=O)c1nc2ccccc2s1	VLA-4 antagonist inconclusive, VLA-4 agonist inconclusive, Autofluor Jurkat 5.4
C=CCn1c(=O)/c(=C/c2ccc(O)cc2)s/c1=C(/C#N)c1nnc2n1CCCCC2	VLA-4 antagonist inconclusive, VLA-4 agonist inconclusive, Autofluor Jurkat 3.7
Cc1cccc2sc(NC(=O)C3CCCN(S(=O)(=O)c4cccc5nonc45)C3)nc12 (configuration not stated)	VLA-4 antagonist inconclusive, VLA-4 agonist inconclusive, Autofluor Jurkat 2.6
C=CCn1c(/N=C/c2ccc(N(C)C)cc2)nc2ccccc21	VLA-4 antagonist inconclusive, VLA-4 agonist inconclusive, Autofluor Jurkat 4.8
CN1CC=C2C(C#N)=C(N)C(C#N)(C#N)C(c3cccc(Cl)c3Cl)C2C1 (configuration not stated)	VLA-4 antagonist inconclusive, VLA-4 agonist inconclusive, Autofluor Jurkat 2.7
COc1ccc(CNC(=O)c2onc(C)c2Cl)cc1	VLA-4 antagonist inconclusive, VLA-4 agonist inconclusive, 26S disassembly 124
COc1ccc(C)cc1NC(=O)C1CCCN(S(=O)(=O)c2cccc3nonc23)C1 (configuration not stated)	none
COC(=O)c1ccsc1NC(=O)CN1C(=O)CCC1=O	none

Assay outcomes: PubChem, NMMLSC
